Screening data from PubChem BioAssay.
Pf Dd2 growth: Plasmodium falciparum Dd2 growth inhibition; P. falciparum Dd2 growth, SYBR Green, 72 h; 120,000 tested, 4.3% active; Potency, µM (series often up to 28.9 µM), without a hit: top-dose activity, negative = inhibition, hits mostly inhibitors; active = well fitted inhibition curve with a large enough effect;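 also: plate controls were DMSO vehicle for no effect and reference drug for full effect; nearly all actives have a fitted effect of over 65% in size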
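Infected erythrocytes (Dd2, 0.3% parasitemia, 2.5% hematocrit final) are added to compound in RPMI-1640/Albumax II medium, grown 72 h at 37C in low oxygen, then lysed with saponin/Triton-X containing SYBR Green and read by fluorescence.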
* marks the source's active call; other numbers are inactive results; i = inactive; [ ] = dose if it differs, or a comment. Shown is part of a subset that was picked to be rich in hits. Potency is read from the fitted curve at half-maximal effect.

SMILES | Pf Dd2 growth
O=C1N(Cc2ccc(F)cc2)C[C@H]2CN(Cc3ccc(C(F)(F)F)cc3)CCN12 | i
CN1CCN(C(=O)Cc2c[nH]c3ncc(-c4ccc5c(c4)OCO5)cc23)CC1 | -21%[44.1 µM]
C#C[C@H]1CN2CC[C@H]1C[C@@H]2CNS(=O)(=O)c1ccc(OC)cc1 | 3.2µM*
O=C(c1ccc2c(c1)N(Cc1cccc(Cl)c1)C(=O)c1ccccc1S2(=O)=O)N1CCCCC1 | -11%
COC(=O)CC1Oc2ccccc2-n2cc(-c3ccc(Cl)cc3)nc21 (stereo not drawn) | 3.5µM*
COc1ccc(-c2ccc(COc3ccc4c(cnn4CCC(=O)O)c3)cc2)c(Cl)c1 | i
NS(=O)(=O)c1ccc(CNc2nccc(-c3cccnc3)n2)cc1 | -15%
CCCS(=O)(=O)N1CCN(C2CCN(CCOC)C2=O)CC1 (stereo not drawn) | 16%
CN1CC2(CCCN(C(=O)CCc3ccccc3Cl)CC2)OC1=O (stereo not drawn) | -4%
CCOc1ccc(NC(=O)c2c(C)oc3nc(C)nc(N4CCCC4)c23)cc1 | i
c1ccc(CO[C@H]2COCCN(c3nc4ccccc4s3)C2)cc1 | 0%[44.1 µM]
COc1ccccc1C(=O)N1CCC(c2c[nH]c3ccccc23)(c2c[nH]c3ccccc23)CC1 | 3.5µM*
O=C(c1cc(-c2ccc(Cl)cc2)n[nH]1)N1CCN(S(=O)(=O)c2ccc(Br)s2)CC1 | -25%
C[S+](=O)([O-])N1Cc2ccccc2CC2(CCCN2Cc2ccccc2)C1 (stereo not drawn) | -26%
CC1=C[C@@H](CNC(=O)c2cccnc2)[C@H](C(C)C)C[C@H]1CC(=O)N1CCN(C)CC1 | i
COc1ccc(C2(C(=O)N3CCOCC3)CCOCC2)cc1 | 7%
COCC1CN(C(C)=O)CC12CCN(C(=O)CSC)CC2 (stereo not drawn) | 24%
CCc1ccccc1NC(=O)CSc1nc(-c2cccc(Cl)c2)nc2c1Cc1c(CO)cnc(C)c1O2 | -1%
COc1ccc(NC(=O)N[C@H]2C[C@@H](C(=O)N[C@H](Cc3c[nH]c4ccccc34)C(N)=O)N(C(=O)c3cccn3C)C2)cc1 | -22%
COc1c(Cl)cc(Cl)cc1/C=C(\C#N)c1nc2ccccc2[nH]1 | 5.6µM*
NCCCC(=O)N1CCC2(CC1)CN(C(=O)Cc1ccc(Cl)cc1)CCO2 | 8%
Cc1cc(C(=O)N[C@H](C)c2onc(-c3cccnc3)c2C(=O)O)no1 | 9%[44.1 µM]
O=C(Cn1nc2n(c1=O)CCCCC2)Nc1ccccc1 | 12%
CS(=O)(=O)c1ccc(CN2CC[C@H]3NCCC[C@]3(C(=O)O)C2)cc1 | -2%
COc1ccccc1N1CCN(c2csc3ccccc3c2=O)CC1 | -10%
SMILES | Pf Dd2 growth
Cc1c(C(=O)OC2CCCCCC2)[nH]c2c1C(=O)CC(c1ccc(Cl)cc1)C2 (stereo not drawn) | -9%
CCNc1ncnc2sc3c(c12)CCN(C(=O)COC)C3 | -9%
COc1ccc(C(=O)N2C[C@@H]3C[C@H](C2)c2ccc(NS(=O)(=O)c4cccc(F)c4)c(=O)n2C3)cc1 | i
CC(C)c1nc2c(NC(=O)c3cccc(Br)c3)cccn2n1 | 3.2µM*
COCCn1ncc(N2CCCC(CC(=O)NCc3ccc(OC)cc3)C2)cc1=O (stereo not drawn) | i
COc1ccc(OC)c(CNC(=O)c2cc3c(Cl)nc4ccccc4c3s2)c1 | 50%
CCC(CC)c1cc([C@H]2CN3CC[C@H]2C[C@@H]3CNC(=O)c2ccc(N(C)C)cc2)nc(-c2ccncc2)n1 | -16%
COc1cccc(C2C(C(=O)Nc3ccccc3)=C(C)Nc3nc(-c4ccccc4)nn32)c1 (stereo not drawn) | -28%
O=C(CCc1c[nH]c2ccccc12)N1[C@H]2CC[C@@H]1c1cnc(-c3ccccc3)nc1C2 | -19%
Oc1cccc(Nc2ncnc3sc4c(c23)CCCC4)c1 | -28%
CCC(CC)c1cc([C@H]2CN3CC[C@H]2C[C@@H]3CNC(=O)c2cc(OC)c(OC)c(OC)c2)nc(-c2ccncc2)n1 | -48%
C=CCN1CCN(C(=O)CCC[C@@H]2[C@H]3CCCN4CCC[C@@H](CN2Cc2ccccc2)[C@@H]34)CC1 | i
COc1ccc(C(=O)N2CCCCCCN(C)C(=O)[C@@H]3CCC[C@@H]32)cc1 | -2%
O=C(CCC1CCCN(Cc2cccn2-c2nccs2)C1)Nc1ccccc1F (stereo not drawn) | 7.1µM*
O=C(CCc1ccccc1)N1CCCc2ncc(C(=O)N3CCCC[C@@H]3Cc3ccccc3)cc21 | -4%
Cc1ccc(C)c(CSc2nc(-c3ccccc3F)nc3c2Cc2c(CO)cnc(C)c2O3)c1 | 8.9µM*
CC(C)c1ccc(CNC(=O)C2CCN(c3cc(C(F)(F)F)ncn3)CC2)cc1 | 76%
CC(C)CC(=O)N1C[C@@H](Oc2cccnc2)C[C@H]1C(=O)NC1CC1 | 38%
CC[C@H]1CN2CC[C@H]1C[C@@H]2CNCc1ccc(OC)cc1 | 8.9µM*
Cc1cccc(C(=O)NCCC2CCN(C(=O)Nc3ccc(F)cc3)CC2)c1 | -18%
COc1ccccc1N1CCN(C(CNC(=O)C(=O)NCc2cccnc2)c2cccnc2)CC1 (stereo not drawn) | -4%
C=CCN1CC2(CCC1=O)CCN(C(=O)[C@@H](O)Cc1ccccc1)CC2 | -3%
Cc1ccc(C(=O)N2CCC3(CC2)NC(=O)N(c2cccc(F)c2)N3)cc1 | -21%
O=C(CC(F)(F)F)N1CCOc2ccc(CN3CCc4ccccc4C3)cc2C1 | i
COc1cccc(-n2c(SCC(=O)Nc3cccc(C)c3)nc3c([nH]c4ccccc43)c2=O)c1 | 10µM*
SMILES | Pf Dd2 growth
CCOC(=O)c1ccc(N2C(=O)c3n[nH]c(-c4cccs4)c3C2c2cccc(OC)c2)cc1 (stereo not drawn) | 3.5µM*
O=C(Cc1ccccc1F)NC1CCN(c2cc(-c3cccs3)[nH]n2)C1 (stereo not drawn) | i
O=C(c1ccncc1)N1CCC(Oc2nccnc2N2CCOCC2)C1 (stereo not drawn) | 37%
Cc1cnc(C(=O)NC2C[C@H]3CC[C@@H](C2)N3C(=O)COc2ccccc2)cn1 (stereo partly drawn) | i
COC(=O)c1cc2sccc2n1Cc1ccccc1 | 31%
COCCC(=O)N[C@H]1CC[C@]2(C)CC[C@@H](C(C)C(=O)NC3CC3)[C@H](O)[C@H]2[C@@H]1C (stereo partly drawn) | 12%[44.1 µM]
CCOCCN1C(=O)COC[C@@H]1[C@H](O)c1ccc(NC(=O)c2cccc(C#N)c2)cc1 | -21%[44.1 µM]
O=C1CCC2(C(=O)NCCc3ccccc3)CCCC=C2N1c1ccccc1 (stereo not drawn) | i
COc1ncccc1CN(Cc1cccnc1OC)C[C@H]1COCc2nc3ccc(C)cc3n21 | 4.5µM*
O=C(CCC1CCCN(C(=O)Cc2c[nH]c(=O)[nH]c2=O)C1)Nc1ccccc1F (stereo not drawn) | -20%
CC(C)NC(=O)C[C@@H]1c2nc(NC(=O)N3CCOCC3)sc2C[C@@H]2[C@](C)(CO)[C@H](O)CC[C@]21C | -16%
O=C(NC1CC(c2nnc(CO)n2C2CC2)C1)c1scc2c1OCCO2 (stereo not drawn) | -24%
C=CCS(=O)(=O)NCc1cccnc1N1CCN(c2ccccc2OC)CC1 | -3%
COc1ccc(CCNc2ncnc3c2CN(C2CCCNCC2)C(=O)CN3C)cc1 (stereo not drawn) | -19%
O=C(CCc1nc2ccc(Cl)cc2[nH]1)N1CCc2nc3cc(-c4ccccc4)[nH]n3c(=O)c2C1 | -8%[5.79 µM]
Cn1cc(-c2cnc3[nH]cc(CC(=O)Nc4ccccc4Cl)c3c2)cn1 | -19%[44.1 µM]
CCCN1C(=O)Cc2ccccc2C1C(=O)NCc1ccc(F)cc1Cl (stereo not drawn) | -17%
COc1ccc(C(=O)N[C@@H]2CCC[C@@H]2C(=O)NCC(C)C)cc1 | -13%
Cc1ccc(C(N)=O)cc1-c1cc(NCc2cccnc2)nc2[nH]ccc12 | -15%
